Pf growth 96h – Primary qHTS for delayed death inhibitors of the malarial parasite plastid, 96 hour incubation | Potency, µM (titrated, usually from 28.7 µM), most hits filed as inhibitors | 6.9% of 320,000 active | P. falciparum luciferase reporter growth, 96 h
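Readout is luminescence from an integrated firefly luciferase in P. falciparum. Red cells, 2% hematocrit and 0.05% parasitemia final, were cultured with compound through two parasite generations (96 hours) at 37 C, 5% CO2.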
SARS PLP yeast – qHTS of Yeast-based Assay for SARS-CoV PLP | S. cerevisiae expressing SARS-CoV PLpro, growth rescue | Potency, µM (top dose mostly 32.9 µM), hits mostly activators | 0.19% of 330,000 active; calls by dose curve; also: nearly all actives have a fitted effect of over 55% in size
Cycloheximide cs – Cycloheximide Counterscreen for Small Molecule Inhibitors of Shiga Toxin. cell reporter, cycloheximide protein synthesis inhibition counterscreen. AID 2314, 2010. max response, %. 12% of 300,000 active; in the data active = max response mostly above about 13%, no sharp cut-off; inactive = mostly below about 14%; also: read at 38.3 µM for the half of the compounds with a filed dose
NS1 function inh – qHTS Assay for Inhibitors of Influenza NS1 Protein Function | Potency, µM (highest dose often 46.1 µM) | 0.4% of 270,000 active; calls by dose curve; also: actives are rising curves; nearly all actives have a fitted effect of over 50% in size
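S. cerevisiae expressing influenza A NS1, grown in glucose, washed, then diluted 1:100 into pH 6.0 -URA galactose medium with 23 nl compound. Growth recovery read as OD600; NS1-free strain serves as control.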
Pf growth 48h – Primary qHTS for delayed death inhibitors of the malarial parasite plastid, 48 hour incubation; P. falciparum luciferase growth in erythrocytes, 48 h; AID 504832, 2011; 5.9% of 310,000 active; Potency, µM (doses to about 28.7 µM), usual class: inhibitors
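Growth was read as firefly luciferase luminescence after a 48 h, 37 C, 5% CO2 exposure of compounds to reporter-bearing P. falciparum cultures (0.1% parasitemia, 2% hematocrit final) in Albumax-supplemented RPMI 1640.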
Shiga toxin inh – A qHTS for Small Molecule Inhibitors of Shiga Toxin; inhibition, % at 38.7 µM; 9.2% of 290,000 active; Vero cells, Shiga toxin protein synthesis inhibition reporter; in the data active = inhibition mostly above about 28%, no sharp cut-off; inactive = mostly below about 43%
Numbers stand for hits; [ ] = dose if it differs, or a comment. Only some compounds are listed: those with a hit (about 21% of all), similar ones and a draw of the others. Unless noted, calls follow the shape of the dose curve; as a rule, active = well fitted inhibition curve with a large enough effect; inconclusive = small, poorly fitted or top-dose-only effect, or another doubt; inactive = no such curve, though single readings can be large or run the other way.

Screening Clc1ccc(CN2CCC(Cc3ccccc3)CC2)cc1 returned Pf growth 96h 8.3µM, SARS PLP yeast inactive, Cycloheximide cs inactive, NS1 function inh inactive, Pf growth 48h inactive and Shiga toxin inh inactive.
For COc1ccc2nc(NC(=O)CS(=O)(=O)Cc3ccccc3)sc2c1 the results were Pf growth 96h inactive, SARS PLP yeast inactive, Cycloheximide cs inactive, Pf growth 48h inactive and Shiga toxin inh inactive.
Screening COc1ccc2cc(N=Cc3nc(-c4ccc(C)cc4)oc3O)cnc2c1 returned Pf growth 96h inconclusive, SARS PLP yeast inactive, Cycloheximide cs inactive, Pf growth 48h inactive and Shiga toxin inh inactive.
`Cc1cccc(NC(=O)NCc2ccc3c(c2)OCO3)c1` gave Pf growth 96h inconclusive, SARS PLP yeast inactive, Cycloheximide cs 39.4, NS1 function inh inactive, Pf growth 48h inactive and Shiga toxin inh 79.5.
Cc1cc(NC(=O)c2cc(-c3ccc(C)s3)nc3ccccc23)no1 was read as Pf growth 96h 12µM, SARS PLP yeast inactive, Cycloheximide cs inactive, NS1 function inh inactive and Shiga toxin inh inactive.
CC(=O)[C@H]1CC[C@H]2C3CC[C@H]4C[C@](C)(O)CC[C@]4(C)C3CC[C@]12C (some centres not stated) was read as Cycloheximide cs inactive and Shiga toxin inh inactive.
For COc1ccc(/C=N/Nc2nnc(-c3ncc[nH]3)c3ccccc23)cc1 the results were Pf growth 96h inactive, SARS PLP yeast inactive, Cycloheximide cs 24.6, NS1 function inh inactive, Pf growth 48h inactive and Shiga toxin inh 78.4.
Screening Cc1ccc(NC(=O)CCC(=O)NNC(=O)NC2CCCCC2)c(C)c1 returned Pf growth 96h inactive, SARS PLP yeast inactive, Cycloheximide cs inactive, NS1 function inh inactive, Pf growth 48h inactive and Shiga toxin inh inactive.
OCC[C@@H]1C[C@H](O)[C@@H](O)[C@]2(Cc3ccccc3O2)O1 was read as Pf growth 96h inconclusive, SARS PLP yeast inactive, Cycloheximide cs inactive, NS1 function inh inactive, Pf growth 48h inactive and Shiga toxin inh inactive.
For Cc1ccc(-c2nc(N)n(S(C)(=O)=O)n2)cc1 the results were Pf growth 96h inactive, SARS PLP yeast inactive, Cycloheximide cs 30, NS1 function inh inactive, Pf growth 48h inactive and Shiga toxin inh inactive.
For CCN(CC)c1ccc(C(=O)NN)cc1 the results were Pf growth 96h inactive, SARS PLP yeast inactive, Cycloheximide cs inactive, Pf growth 48h inactive and Shiga toxin inh inactive.
CCOC(=O)N1CCC(N(CCN(C)C)C(=S)Nc2ccc(OCC)cc2)CC1 was read as Pf growth 96h inactive, SARS PLP yeast inactive, Cycloheximide cs inactive, Pf growth 48h inactive and Shiga toxin inh inactive.
O=C(C1=C[C@@H](c2csc3ccccc23)C[C@@H](OCc2ccc(CO)cc2)O1)N1CCN(Cc2ccccc2)CC1 was read as Pf growth 96h 5.22µM, SARS PLP yeast inactive, Cycloheximide cs inactive, NS1 function inh inactive, Pf growth 48h inconclusive and Shiga toxin inh inactive.
Screening Cc1cccnc1NC(=S)NC(=O)/C=C/c1ccco1 returned SARS PLP yeast inactive, Cycloheximide cs 71, NS1 function inh inactive, Pf growth 48h inactive and Shiga toxin inh 152.
CCOC(=O)c1c(NC(=O)C(=O)N/N=C/c2ccccc2O)sc2c1CCCCC2 was read as Pf growth 96h 0.928µM, SARS PLP yeast inconclusive, Cycloheximide cs inactive, NS1 function inh inactive, Pf growth 48h 0.657µM and Shiga toxin inh inactive.
For CCOC(=O)c1c(C)nc(C)c(C(=O)OCC)c1-c1ccc(Br)cc1 the results were Pf growth 96h 13.1µM, SARS PLP yeast inactive, Cycloheximide cs inactive, NS1 function inh inactive, Pf growth 48h inactive and Shiga toxin inh inactive.
Screening O=Cc1ccc2ccc3cccnc3c2n1 returned Pf growth 96h inconclusive, SARS PLP yeast inactive, Cycloheximide cs inactive, NS1 function inh inactive, Pf growth 48h inactive and Shiga toxin inh inactive.
`COc1ccc(CCNC(=O)C(=O)NCC2OCCN2S(=O)(=O)c2ccc(Cl)cc2)cc1OC` (configuration not stated) gave Pf growth 96h inactive, SARS PLP yeast inactive, Cycloheximide cs inactive, NS1 function inh inactive, Pf growth 48h inconclusive and Shiga toxin inh inactive.
Screening Cc1cc(C)cc(NC(=O)N2CCN(C/C=C/c3ccccc3)CC2)c1 returned Pf growth 96h 2.9µM, SARS PLP yeast inactive, Cycloheximide cs inactive, NS1 function inh inactive, Pf growth 48h inactive and Shiga toxin inh inactive.
For COc1cc(NC(=O)CSc2ncnc3sc4c(c23)CCC(C)C4)c(C(=O)O)cc1OC (configuration not stated) the results were Pf growth 96h inconclusive, SARS PLP yeast inactive, Cycloheximide cs inactive, NS1 function inh inactive, Pf growth 48h inactive and Shiga toxin inh inactive.
For CC(=O)[C@H]1CC[C@@H]2[C@]1(C)CC=C1[C@@]23C=C[C@]2(C[C@H](O)CC[C@@]12C)[C@H](C(=O)O)[C@@H]3C(=O)O the results were NS1 function inh inactive.
For O=C(CCn1c(=O)c2sccc2n(CC(=O)NCc2ccco2)c1=O)NCc1ccccc1 the results were SARS PLP yeast inactive, Cycloheximide cs inactive, NS1 function inh inactive, Pf growth 48h inactive and Shiga toxin inh inactive.
Screening CCCCC(=O)Nc1ccc(C(=O)NN2C(=O)c3ccccc3C2=O)cc1 returned Pf growth 96h inactive, SARS PLP yeast inactive, Cycloheximide cs inactive, NS1 function inh inactive, Pf growth 48h inactive and Shiga toxin inh inactive.
Screening COc1cc(/C=C2/C(=N)N3N=C(CC(=O)N4CCOCC4)SC3=NC2=O)ccc1OC(C)c1ccccc1 (configuration not stated) returned Pf growth 96h inactive, SARS PLP yeast inactive, Cycloheximide cs inactive, NS1 function inh inactive, Pf growth 48h inactive and Shiga toxin inh inactive.
For CCN(CC)CCN1C(=O)C(=O)/C(=C(/O)c2cccc(OC)c2)C1c1ccccn1 (configuration not stated) the results were Pf growth 96h 11.7µM, SARS PLP yeast inactive, Cycloheximide cs 15.2, NS1 function inh inactive, Pf growth 48h inconclusive and Shiga toxin inh inactive.
`O=c1oc2c(CN3CCCCC3)c(O)ccc2cc1-c1nc2ccccc2[nH]1` gave Pf growth 96h 10µM, SARS PLP yeast inactive, Cycloheximide cs 12, NS1 function inh inactive, Pf growth 48h inconclusive and Shiga toxin inh inactive.
Cc1occc1C(=O)NNC(=O)Nc1ccc(Cl)c(Cl)c1 was read as Pf growth 96h inconclusive, SARS PLP yeast inactive, Cycloheximide cs 13.2, NS1 function inh inactive, Pf growth 48h inactive and Shiga toxin inh inactive.
For Cc1nnc(SCCn2c(N3CCN(C)CC3)nc3c2c(=O)[nH]c(=O)n3C)s1 the results were Pf growth 96h inactive, SARS PLP yeast inactive, Cycloheximide cs inactive, NS1 function inh inactive and Shiga toxin inh inactive.
`O=C(NNc1nc(Nc2ccccc2)nc(N2CCOCC2)n1)Nc1ccc(Cl)cc1` gave Pf growth 96h inactive, SARS PLP yeast inactive, Cycloheximide cs inactive, Pf growth 48h 10.4µM and Shiga toxin inh inactive.
Screening O=C(O)c1ccc(S(=O)(=O)N=Nc2c(O)[nH]c3ccccc23)cc1 returned NS1 function inh inactive.
For O=C(CN1C(=O)NC2(CCOc3ccccc32)C1=O)NCC(F)(F)F (configuration not stated) the results were Pf growth 96h inactive, SARS PLP yeast inactive, Cycloheximide cs inactive, NS1 function inh inactive, Pf growth 48h inactive and Shiga toxin inh inactive.
